Screening data: PubChem, several laboratories
CYP2C19 activ – activators of human cytochrome P450 2C19 | P33261 | recombinant CYP2C19, luciferin-H EGE luminescence; active compounds read high; 0 = fully inhibited enzyme, 1 = untreated enzyme | activation factor at 5 µM | 96,000 tested, under 10 active | AID 1025;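 active means activation factor of at least 2 at 5 µM in the primary screen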;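 further: 0 = wells with 2.5 mM tranylcypromine and 1 = vehicle-only wells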
PostGolgi yeast – growth inhibition of a yeast mutant, post-Golgi transport screen; post-Golgi transport phenotypic cell assay; inhibition, % at 10 µM; hit rate 0.9% among 98,000;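 further: yeast cells grown in 1536-well plates; yeast grown about 18 h at 30C before absorbance read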
CYP2C9 inhib – blocks human cytochrome P450 2C9; P11712; CYP2C9 Supersomes, luciferin-H conversion, luminescence; inhibition, % at 5 µM; hit rate 20% among 96,000; AID 777;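 active means blocking of liver enzyme CYP2C9 beyond about 50% at 5 µM, limit read from the data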
Target sequence (P11712 whole entry, looked up): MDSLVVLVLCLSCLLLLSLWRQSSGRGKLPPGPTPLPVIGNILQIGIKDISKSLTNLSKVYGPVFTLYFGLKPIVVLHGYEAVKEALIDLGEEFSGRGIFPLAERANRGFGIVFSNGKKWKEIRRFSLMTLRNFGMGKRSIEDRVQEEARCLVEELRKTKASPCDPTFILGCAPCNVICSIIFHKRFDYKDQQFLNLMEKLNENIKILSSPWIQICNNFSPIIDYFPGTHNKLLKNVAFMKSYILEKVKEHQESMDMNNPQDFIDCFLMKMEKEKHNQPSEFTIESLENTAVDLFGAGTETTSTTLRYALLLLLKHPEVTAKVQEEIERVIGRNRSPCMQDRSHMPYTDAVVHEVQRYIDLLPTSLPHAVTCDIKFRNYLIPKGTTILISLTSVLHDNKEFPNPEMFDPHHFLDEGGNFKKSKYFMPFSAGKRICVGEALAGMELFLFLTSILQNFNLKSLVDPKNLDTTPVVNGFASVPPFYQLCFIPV
PostGolgi ctrl – growth of the yeast control strain, post-Golgi counter-screen. efflux-deficient yeast background strain, growth absorbance A615, 16 h. inhibition, % at 10 µM. hit rate 5% among 98,000. AID 738
CYP2C19 inh – blocks human cytochrome P450 2C19. CYP2C19 Supersomes, luciferin-H EGE luminescence, 30 min. inhibition, % at 5 µM. AID 778. P33261. hit rate 21% among 96,000;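 active means CYP2C19 inhibition above a set limit at 5 µM in the primary screen, cut at about 50% in these data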;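 further: plate controls were negative control wells for no effect and 2.5 mM tranylcypromine positive control for full effect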
CYP2C9 act – CYP2C9 (human) activation. AID 1024. P11712. recombinant CYP2C9, luciferin-H conversion, luminescence; active compounds read high; factor 1 = untreated enzyme, 0 = blocked. activation factor at 5 µM. hit rate 1.4% among 96,000;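 active means activation factor of 2 or more for CYP2C9 at a 5 µM dose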;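 further: 0 = sulfaphenazole-blocked wells and 1 = vehicle-only wells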
The depositor's hits bear a star; nt = no result given. Hits are enriched below; roughly 32% of the tested compounds scored in any of these assays. Unless noted, no stated cut-off is given here; in the data, active means inhibition above about 30%; inactive means the rest.

SMILES | CYP2C19 activ | PostGolgi yeast | CYP2C9 inhib | PostGolgi ctrl | CYP2C19 inh | CYP2C9 act
COC(=O)c1ccccc1NC(=O)CN1CCC(C(=O)c2ccc3c(c2)OCCO3)CC1 | 0.2 | 23 | 78* | 9 | 81* | 0.2
CCOc1ccccc1NS(=O)(=O)c1cccc2nsnc12 | 0.1 | -11 | 29 | 5 | 91* | 0.7
CCCc1cc(=O)[nH]c(/N=C(\N)Nc2ccccc2)n1 | 1 | -2 | 9 | 6 | 0 | 0.9
Cc1ccc(OCC(=O)N2CCCCCC2)c(C)c1 | 0.2 | -4 | -20 | 15 | 80* | 1.2
COc1ccc2nc(NS(=O)(=O)c3ccc(NC(C)=O)cc3)sc2c1 | 1.1 | 12 | 30 | 0 | -12 | 0.7
COc1ccc(CN(CCN(C)C)Cc2ccccc2)c(OC)c1 | 0.2 | 3 | 23 | 20 | 82* | 0.8
Cc1ccccc1Cn1ccc(NC(=O)c2cnn3c2NC(c2ccccc2)CC3C(F)(F)F)n1 (stereo not given) | 0.3 | 11 | 96* | 37* | 67* | 0
COc1ccc(NC(=O)CSc2nc3ccccc3c(=O)n2CCNC(C)=O)cc1 | 0.1 | -10 | 58* | 2 | 94* | 0.4
CCOc1ccccc1Oc1coc2cc(OC(=O)c3ccco3)ccc2c1=O | 0.9 | -10 | 45 | 4 | 11 | 0.5
COC(=O)c1nn(C23CC4CC(CC(C4)C2)C3)c2c1C(=O)N(c1ccc(Br)cc1)C2=O | 0.8 | 7 | 22 | 12 | 20 | 0.8
Cc1cccc(Nc2nnc(SCc3cn4ccsc4n3)s2)c1 | 0.3 | -2 | 57* | 21 | 74* | 0.4
CCn1cc(C(=O)N2CC(C)CC(C)C2)c(=O)c2cc(S(=O)(=O)N3CCOCC3)ccc21 (stereo not given) | 1 | 0 | 5 | 12 | 4 | 0.9
C=CCOc1nc(-c2ccncc2)nc2ccccc12 | 0.2 | 17 | 64* | 48* | 79* | 0.4
CCCCNc1nc(-c2ccccc2)c(C(=O)OCC)cc1C#N | 0.7 | 0 | 56* | 23 | 31 | 0.4
CCOC(=O)Cc1csc(NC(=O)COc2ccc(N(C)S(=O)(=O)c3ccc(C)cc3)cc2)n1 | 0.1 | -6 | 92* | -3 | 92* | 0.1
O=C1N(CC(=O)N2CCc3ccccc32)CCN1Cc1ccccc1Cl | 0.7 | 3 | -204 | 0 | 25 | 3*
O=C(O)c1c2c(nc3ccc(S(=O)(=O)N4CCC(C(=O)N5CCCCC5)CC4)cc13)CCCC2 | 1.1 | 9 | 6 | 6 | -5 | 0.9
CC1CC(=O)C=C(O)C1C(=O)OC(C)(C)C (stereo not given) | 0.9 | -3 | 42 | 0 | 11 | 0.6
O=C(CSc1ccccn1)N1CCN(c2cccc(Cl)c2)CC1 | 0.3 | 1 | 36 | 5 | 72* | 0.6
CCOC(=O)N1CCC(N2Cc3cccc(C(=O)NCc4ccccc4OC)c3C2=O)CC1 | nt | 2 | nt | 22 | nt | nt
O=C(O)CNS(=O)(=O)c1cccc2nsnc12 | 1.1 | 16 | 0 | -3 | -6 | 1
O=[N+]([O-])c1ccc(C(=Nc2cccc3ccccc23)N2CCOCC2)cc1 | 0.6 | -2 | 39 | -3 | 38 | 0.6
CC(C)OC(=O)c1nnc(Cc2ccc(F)cc2)o1 | 0.1 | -1 | 2 | -4 | 89* | 1
CCOC(=O)C1CCN(S(=O)(=O)c2ccc(OCC)cc2)CC1 | 0.1 | -5 | -11 | 5 | 94* | 1.1
CCc1nnc(NC(=O)CSc2nc(-c3ccc(OC)cc3)ns2)s1 | 0.7 | -3 | 72* | -3 | 31 | 0.3
SMILES | CYP2C19 activ | PostGolgi yeast | CYP2C9 inhib | PostGolgi ctrl | CYP2C19 inh | CYP2C9 act
COc1cccc(CNC(=O)CCCNS(=O)(=O)c2cccs2)c1 | 0.7 | -3 | 30 | 9 | 32 | 0.7
Cc1ccc(S(=O)(=O)/N=C(\N)Nc2nc(C)c3ccc(C)cc3n2)cc1 | 0.8 | -3 | 48 | 24 | 21 | 0.5
Cc1ccc(-c2nnc(N3CCCCC3)c3ccccc23)cc1S(=O)(=O)NCC1CCCO1 (stereo not given) | 0.9 | 0 | 46 | 13 | 10 | 0.5
COC(=O)c1ccc2c(=O)n(CCCCCC(=O)NCc3ccccn3)c(=O)[nH]c2c1 | 1 | 1 | 28 | 10 | 1 | 0.7
O=C(OCCCc1ccncc1)c1ccc(S(=O)(=O)N2CCOCC2)cc1 | 0 | 3 | 97* | 11 | 96* | 0
CC1CCCCN1C(=O)C1CC(c2ccc(F)cc2)=NO1 (stereo not given) | 0.9 | 9 | 7 | 22 | 9 | 0.9
Cc1oc(=O)c(NC(=O)c2cccc(Cl)c2)cc1C(=O)c1ccccc1 | 0.8 | -4 | 6 | 5 | 25 | 0.9
COc1ccc(/C=N/N=C2/NC(=O)C(c3ccccc3)(c3ccccc3)S2)cc1 | 0.9 | -1 | 82* | 1 | 5 | 0.2
COc1cc(CO)cc(Br)c1OCc1cccnc1 | 0.2 | -1 | -109 | 2 | 80* | 2.1*
O=S(=O)(NCCSc1ccccc1)c1cccs1 | 0.2 | 11 | 46 | 4 | 80* | 0.5
CCOC(=O)C1=C(C)NC(SCC(N)=O)=C(C#N)C1c1cccs1 (stereo not given) | 0.5 | -7 | 52* | 5 | 52* | 0.5
O=C(Cn1nc(C(F)(F)F)c2c1CCCCC2)N1CCOCC1 | 0.7 | -2 | 4 | -7 | 30 | 1
CC(C)(C)n1nnnc1C(c1ccccn1)N(Cc1ccccc1)Cc1ccc(Cl)cc1 (stereo not given) | 0.9 | 4 | 32 | 16 | 6 | 0.7
CCCCC(CCC(=O)O)(C(=O)OCC)c1csc(N)n1 (stereo not given) | 0.9 | -3 | -1 | 4 | 6 | 1
CC(C)Oc1ccc(C(=O)Nc2ccc(N(C)C)cc2)cc1 | 1 | -13 | -20 | -1 | 4 | 1.2
C=CCN=C(NC#N)SCc1ccccc1 | 0.6 | 7 | 12 | 7 | 44 | 0.9
Cc1noc(C)c1CSc1nc2ccccc2c(=O)n1-c1ccccc1 | 0.6 | -6 | 84* | 18 | 37 | 0.2
COc1ccc(N2CCN(CC(=O)Nc3nc4c(s3)CC(C)CC4)CC2)cc1 (stereo not given) | 0.6 | 0 | 57* | 8 | 43 | 0.4
CCn1c(O)c(C=Nc2ccccc2)n(-c2ccccc2)c1=S | 0.9 | -10 | 2 | 17 | 13 | 1
O=C(c1nc(-c2ccccc2)n(-c2ccccc2)n1)N1CCCCCC1 | 1.1 | 1 | 0 | 9 | -7 | 1
